# Bioassay records: PubChem BioAssay, several laboratories
# Only some compounds are listed: those with a hit (about 3% of all), similar ones and a draw of the others.
# ROMK mod – ROMK potassium channel modulators, primary screen, cell-based, thallium flux, MLSMR library | ATP-sensitive inward rectifier potassium channel 1 (Homo sapiens), P48048 | Tet-inducible ROMK, thallium flux fluorescence; actives lie on both sides | B-score at 10 µM | 2% of 130,000 active;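 active = signal ratio slope over the read window, or its plate-corrected B-score, at least 3 SD from the plate mean, either direction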;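 note: B-score of the F/F0 ratio slope over 7 to 12 s after thallium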
# Target sequence (P48048 whole entry, looked up): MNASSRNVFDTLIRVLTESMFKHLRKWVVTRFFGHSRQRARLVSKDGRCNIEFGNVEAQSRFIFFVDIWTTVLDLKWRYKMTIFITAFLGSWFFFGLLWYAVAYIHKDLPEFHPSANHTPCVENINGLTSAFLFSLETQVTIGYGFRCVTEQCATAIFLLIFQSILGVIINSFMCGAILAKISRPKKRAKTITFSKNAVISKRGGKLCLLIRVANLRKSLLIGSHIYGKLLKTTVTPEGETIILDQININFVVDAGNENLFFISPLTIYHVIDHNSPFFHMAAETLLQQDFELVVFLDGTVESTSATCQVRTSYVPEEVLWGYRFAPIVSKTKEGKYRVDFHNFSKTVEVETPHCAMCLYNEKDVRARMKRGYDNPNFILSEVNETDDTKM
# zVAD death inh – inhibitors of zVAD-triggered necroptosis, primary screen, L929 cells; L929 zVAD necroptosis rescue, ATP luminescence, 24 h; with zVAD 60 µM; viability rescue, % at 10 µM; 0.38% of 220,000 active; AID 1377, 2008;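 active = activation, scaled between plate controls, above about 75%, limit read from the data; inactive = activation under that limit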;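 note: 0% = zVAD with DMSO and 100% = DMSO alone without zVAD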
# Efa HMGR inh – inhibitors of E. faecalis class II HMGR, primary screen, biochemical, Enterococcus faecalis; AID 1066, 2008; purified E. faecalis HMGR, NADPH absorbance 340 nm kinetic; inhibition, % at 10 µM; 0.41% of 190,000 active;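 active = inhibition above a set limit, the median over all tested compounds plus 3 SD, cut at about 9.5% in these data; inconclusive = no clear call, values can overlap the other calls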;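 note: enzyme runs in reverse so mevalonate oxidation gives rising NADPH absorbance; 0% = complete reaction with DMSO and 100% = background rate lacking mevalonate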
# TNF necrop inh – inhibitors of TNF-alpha triggered necroptosis, primary screen, cell-based, Jurkat FADD-/-, single concentration; AID 463075, 2010; Jurkat FADD-/- TNF necroptosis rescue, ATP luminescence, 24 h; 0 = TNF only, 100 = no-TNF cells; activation (protection from cell death), % at 10 µM; 0.068% of 220,000 active;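 active = activation, meaning protection from cell death, of at least 50% relative to plate controls; inactive = activation below 50%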;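 note: necroptosis triggered by 40 ng/mL TNF-alpha added together with compound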
# 14-3-3 Bad inh – inhibitors of 14-3-3 zeta/Bad binding, primary screen, biochemical, TR-FRET, bovine 14-3-3 zeta | TR-FRET 14-3-3zeta/Dy647-pBad peptide displacement, 1 h | inhibition, % at 21.7 µM | 0.71% of 220,000 active | AID 781, 2007;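 active = inhibition above about 70%, limit read from the data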;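 note: 0% = full 14-3-3 plus peptide FRET controls and 100% = background without 14-3-3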
# m-calpain inh – inhibitors of pig calpain II, primary screen, biochemical, fluorogenic peptide substrate, 1536-well; purified calpain II, 30 min; AID 1236, 2008; inhibition, % at 16 µM; 0.37% of 220,000 active;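 active = inhibition above about 50%, limit read from the data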
# zVAD necrop conf – inhibitors of zVAD-triggered necroptosis in L929, confirmation, L929 cells, duplicate runs; shares compounds with zVAD death inh; L929 zVAD-induced necroptosis rescue, ATP luminescence, 24 h; activation (protection from necroptosis), % at 10 µM; 16% of 760 active; AID 463117, 2010;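 active = mean protection from necroptosis of at least 50% over duplicate tests; inactive = mean protection below 50%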;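 note: 0% = cells with zVAD alone and 100% = vehicle cells without zVAD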
# ROMK retest – ROMK channel modulator hit retest, confirmation, cell-based, thallium flux, duplicate, resupplied hits; 54% of 3,000 active; AID 1917, 2009; normalized thallium flux (F/F0 slope) at 10 µM; fluorescence ratio; active compounds read low; shares compounds with ROMK mod;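 active = Flux at 10 µM at least 3 SD below or above vehicle control mean in one or both replicates; inconclusive = no clear call, values can overlap the other calls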
# The depositor's hits bear a star; ? = inconclusive; nt = no result given.
SMILES,ROMK mod,zVAD death inh,Efa HMGR inh,TNF necrop inh,14-3-3 Bad inh,m-calpain inh,ROMK retest,others
NC1=Nc2ccccc2Oc2ccccc21,nt,1,1,-4,3,7,0.048*,
OC(c1cccc(Cl)c1)(c1cccc(Cl)c1)C1CN2CCC1CC2 (stereo not drawn),-4.5*,5,0,6,-7,-21,0.052*,
CCOC(=O)C1(CCOc2ccccc2)CCN(C2Cc3ccccc3C2)CC1,nt,1,-9,2,-4,21,nt,
CCOc1ccccc1C1SCC(=O)Nc2c1c(=O)[nH]n2C(CC)CC (stereo not drawn),nt,2,0,1,6,-25,nt,
C#CCOc1cc(C2C3=C(COC3=O)Nc3cc4c(cc32)OCO4)ccc1OC (stereo not drawn),3.5*,-1,-9,-5,3,-135,0.086,
CN1c2ccc([N+](=O)[O-])cc2CC2(C(=O)NC(=O)N(c3ccc(Br)cc3)C2=O)C1c1ccccc1 (stereo not drawn),nt,0,-3,2,3,11,0.072,
Cc1cc(C=C2C(=O)NC(=O)NC2=O)c(C)n1-c1cccnc1,nt,0,nt,0,-2,-25,nt,
O=C1NC(=O)C(=Cc2ccc3c(c2)OCO3)C(=O)N1,-0.53,2,-5,0,-17,-30,nt,
CNC(=O)Nc1ccc(C(=O)N/N=C\C23CC[C@@H](O)CC2(O)CC[C@@H]2[C@@H]3CCC3(C)C(C4=CC(=O)OC4)CCC23O)cc1 (stereo partly drawn),nt,2,nt,2,0,-11,?,
C[C@H]1CCC[C@@H](O)CCC/C=C/c2cc(O)cc(O)c2C(=O)O1,-0.059,79*,4,13,-2,-32,nt,zVAD necrop conf=1
Cc1cccc(-n2c(C)nc3ccccc3c2=O)n1,0.26,0,-4,-2,3,-10,nt,
C=CCn1c(O)c(/C=N/N2CCCCC2c2cccnc2)c(=O)[nH]c1=S (stereo not drawn),nt,2,0,1,-9,4,nt,
CN1c2ccccc2Oc2ccccc21,nt,1,-6,0,10,3,nt,
Cc1cccc(N2C(=O)NC(=O)/C(=C\C=C\c3ccco3)C2=O)c1,-14*,-1,nt,-27,1,-15,0.046*,
C[C@H]1CCC[C@H](O)CCCCCc2cc(O)cc(O)c2C(=O)O1,-0.87,0,1,8,-2,9,nt,
CC12CC[C@H]3[C@@H](CCC4(O)C[C@H](O)CCC34/C=N/NC(=O)Cc3ccccc3)C1(O)CCC2C1=CC(=O)OC1 (stereo partly drawn),nt,1,nt,5,-3,1,0.085,
O=C(Nc1ccccc1)N1CC2CC(C1)c1cccc(=O)n1C2 (stereo not drawn),-0.62,1,-1,-1,-8,-15,nt,
C=CCN1C(=O)/C(=C/c2cc(C)n(-c3cccnc3)c2C)C(=O)NC1=S,-2.9*,1,-5,-7,-36,-4,0.067*,
Cc1cc([N+](=O)[O-])c2ccccc2[n+]1[O-],nt,81*,nt,-28,-3,-1,nt,zVAD necrop conf=67*
Cc1ccc(N2C(=O)NC(=O)/C(=C\C=C\c3ccco3)C2=O)cc1,nt,0,nt,-18,-1,-9,nt,
c1ccc2c(c1)Sc1ccccc1N2CC1CN2CCC1CC2 (stereo not drawn),nt,3,nt,-6,-2,-7,0.04*,
Fc1ccccc1CCNCc1cccc2ccccc12,-3.6*,0,0,3,-18,10,0.057*,
